# The whole screen tested about 31,000 sequences, of which about 1,400 (4.5%) were called active. This excerpt belongs to a sample that is enriched for actives. A number with no mark means an inactive call.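 The calls were made as follows: active = median seed-adjusted z-score above 1 or below -1; inactive = the rest.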
# Experiment: Novel Modifiers of Survival Motor Neuron (SMN) Protein: Gene Identification via Genome-wide siRNA Screen
# Conditions: HEK293T SMN2-luciferase reporter, siRNA knockdown, 72 h; actives lie on both sides
# From the text: Spinal muscular atrophy (SMA) is the most common neuromuscular autosomal recessive disorder and one of the leading genetic causes of infant death. SMA results from mutations inducing loss of function or deletion in the survival of motor neuron-1 gene (SMN1), leading to deficiency of the survival motor neuron (SMN) protein. Although a second nearly identical gene, SMN2, is retained in humans, its expression primarily produces an aberrantly spliced isoform that is largely unstable and quickly degraded. We performed a genome-wide RNAi screen using a cell-based reporter assay to identify genes and pathways that modulate SMN protein stability. The screen identified over 200 genes that led to the greatest increase or decrease in luciferase expression.
# Using HEK293T cells stably expressing a luciferase reporter that combines the promoter and splicing based cassettes in tandem with the major portion of the native SMN2 cDNA with luciferase, we performed a genome-wide RNAi screen to identify modulators of SMN protein levels. Luciferase is expressed when full-length SMN protein is generated with luminescence signal proportional to SMN protein levels. Our luciferase-based reporter assay was used to screen Ambion Silencer Select Human Druggable Genome siRNA library (10418 genes, 3 unique siRNAs per gene) using lipid-based reverse transfection.
# Briefly, 1 pmol of each siRNA was spotted to a well of a 384-well plate (Corning, Corning, NY) and 20 microL of serum-free DMEM containing […] of Lipofectamine RNAiMax (Life Technologies, Carlsbad, CA) was then added to each well. Transfected cells were maintained at 37 degrees C in 5% CO2 for 72 hours, 20 microL of ONE-Glo Reagent (Promega) was added to wells for luciferase quantification. Raw luminescence reads were normalized to Ambion(R) Silencer(R) Negative Control #2 siRNA, then log10 transformed. A robust statistical measure of median absolute deviation (MAD) to standardize siRNA activities from each screen. Common Seed Analysis was used to help prioritize clean hits as opposed to those appearing to arise from seed based off-target effects. Candidate modulators were defined as the genes having a MAD score greater than 1.0 or less than -1.0.
row,Sequence,median seed-adjusted z-score
1,GCAGGAGCUGUAUUUGAUGTT against NUDT6,0.281
2,GUGUAGGGAUAGUUACCAATT against ZNF518A,-0.252
3,GCAACAGCUCAAAAACGAATT against UAP1,0.0411
4,GCUUCUCACGAGAUUGAAATT against SCARA3,-0.05
5,GCUUACUACACUUUUCUAATT against G6PC2,-0.0362
6,GGAACGUGGUACUUAGUUATT against HMGCS1,0.0596
7,CCCGGUCACUUCUGAGAAATT against ZNF696,0.17
8,CACUAUUCCCAGAUCUUUATT against SMAD5,-0.701
9,CCACGAGAUUUCACAAACATT against PRKD3,-0.906
10,GGACAAGAAGCAAAUGACATT against OLIG2,0.00944
11,AGUUGUAAAUUUACAAAGATT against UNC119,0.171
12,CAGAAUAAAUCACACCCUATT against INSL3,-0.037
13,GCUCGUGAUUGAUGCUGCATT against NGB,0
14,GGAUCUACUCGGCACUCUATT against ZBTB20,-0.521
15,GGACACCACAGUACCUAAATT against IL22RA1,-1.14 (active)
16,GGAUUGCUUCUGACUCCGATT against ELK3,-0.16
17,ACACGUUGGAAGUAGCUGATT against OTUD4,0.167
18,GAAACAUCUGGUGCUAUUATT against KREMEN2,-0.0883
19,GCAACAACCUGAUUAAGGATT against MED24,-2.3 (active)
20,GCACGAAUUUCAGCACCAATT against HOXD1,0.144
21,AGACCAAGAGCGCAUCAAATT against JUNB,-0.224
22,GCAUAUACCAUCGCUGUAATT against SUPT16H,1.2 (active)

row,Sequence,median seed-adjusted z-score
1,CUCUCUCUCUACGAACAUUTT against TCF7,-0.338
2,CUGUUCCAGUUGUGGCUCUTT against KRTAP5-1,0
3,CGUCAUCAGACUCAAUGAATT against 12-Sep,0.286
4,GCAACUACGUUGACUUCUATT against CTNND2,-0.0491
5,GCAUCGCAAGAGCUGCAAATT against DPYD,-0.112
6,AUAUCAACUUGACCCACCATT against B3GNT7,-1.05 (active)
7,GGAUCAACCGCUGCUUGAATT against HELT,-0.192
8,GCACCUGAAUGACACGCAATT against HOXD1,0.144
9,GGACUACGGAGUUCGAGAATT against MGC29506,0
10,GGAUGACGGUGUCUACUCATT against CLCA1,0.015
11,CGCCUUUCAUUUUUGCUGATT against TGM1,-0.286
12,CUACUUAAGUGUGAUAAUATT against OCLN,0.232
13,CACGAGCUAAAGUAAAAUATT against EGLN1,2.05 (active)
14,UCAAGCAUGUGGUCCUGUATT against AIP,0.529
15,GGGAUAUGAUAGAUCCUUATT against CPO,0.0875
16,CAAUGUCCCAAGAUAAAGATT against PRPSAP1,0.224
17,AGUGCAUGGUUGCAGCUGATT against RNF144A,-0.185
18,GAUUGAGAAUUCUAUUGUATT against UTP6,-0.253
19,GCAGCGUAGUUUUUGCGGATT against DOCK2,0.151
20,GCUAUUUGGUUAUCCUUAUTT against ATP6V0A1,0.103
21,GGAAGACUAGGAAUCGGAATT against NYX,0.0685
22,GCGUGGACCCAAAUCAAUATT against KARS,-0.152

row,Sequence,median seed-adjusted z-score
1,GCCUGUGAAGUGAACCUGATT against TMPRSS6,1.29 (active)
2,GGCCUAUCCUGAUUCUGAUTT against RND2,-0.0613
3,GCGAUGCCUAUAAAACCUATT against TRYX3,2.3 (active)
4,CUAAAAGACCGAACAAUAATT against HNRPUL1,-0.047
5,GAAGAGCUCUUAGAGUGUATT against BCAT1,-0.604
6,GGACAUUCGUCAGAUUUAUTT against TEAD1,1.31 (active)
7,GGAACUAAACUUGAUCUUATT against RAC1,-0.0348
8,CUACCUCUCUUGUUUGGAATT against TRIP13,1 (active)
9,GCCUUAAGGAUGAAGAUAATT against FOXR2,0.593
10,GGUUAAAGGUUAUGGUCCATT against PROSC,0.173
11,GCACCUUUAGGCGAAGGAATT against SENP6,-1.03 (active)
12,GGACGAGAAAAACUGCUCATT against CORIN,-0.0274
13,CAGUGAGAGUUUCAUCUUUTT against PKD1L2,-1.17 (active)
14,GGUGAAAGGUCAGAUCUAATT against ZNF436,0.00767
15,AGCCUGAAAGUAUCCGUAATT against CLTA,0.243
16,GGAAAUAGGUCUAGUACUATT against PRPF4B,-2.29 (active)
17,CGGAGACCGUACGAAAGUATT against A2M,-1.96 (active)
18,AUAUAACUGCUGAUCUAGATT against SPCS3,0.417
19,GGCCGUAACCUCAACCGUUTT against SNX33,-0.246
20,AGAGCAAGCGGAAAAGGGATT against HAND1,0.161
21,CGAAGGCCUUGUGAACAGATT against FOSL1,-0.431
22,GGACUAAGUGAAGAGCUUATT against NFYB,-0.29

row,Sequence,median seed-adjusted z-score
1,GGAGCUACUGAGAACAUAATT against HOXD4,0.566
2,CCAGCCGUGUUGUAGCUAATT against S100B,0.862
3,CUAUAGCUGUCUCCCAGAATT against PRICKLE2,-1.12 (active)
4,GUUAUACUGUGAGAUCUAATT against GPR160,-0.278
5,CCAGGUCCCUAAUCAUGGATT against NOXA1,-0.441
6,GCUCCAGUCUUUUCGCAAATT against DSG4,-0.0211
7,CGACCAUCAUGGAAAACAUTT against ABCB8,-0.558
8,AGUUCCCUUUGUAACCAUATT against ZNF669,0.175
9,GGUGCUGGAGUUAAUCUUATT against TP53I3,0.244
10,GGACCAUUUAGAGAAGGUUTT against WARS2,0.21
11,GAAUCUGGUGGGCCCUUUATT against POFUT2,-0.86
12,GAUGAUUACCAGGAACGAATT against CAPRIN1,1.36 (active)
13,GGAAGAAUGUGGUUUGCGATT against GFOD2,-0.0447
14,CGUCGCGCCCUGUACAUAATT against GPR35,-1.46 (active)
15,GCAGAGACCUACAAAAAGATT against RCN3,-2.44 (active)
16,GGUGGUCUCUUUAUAAUGATT against PHAX,-0.0716
17,GAAAUCGACUCUCACCAAATT against IL18RAP,-0.681
18,GCAGGUCACGGUUGAUGUATT against FANCA,0.418
19,GGGUCCAACAUUCCGAAUATT against CHD1,-1.03 (active)
20,AAACCAUCAUGCUGAGGUGTT against FCGR2A,-0.19
21,GCUACUAACAUUACUCCAATT against FOLH1,0.148
22,GGAUCAAUACUCCAACAAATT against ZNF281,1.19 (active)

row,Sequence,median seed-adjusted z-score
1,GGUCCCUGUUGAGAAACGATT against TOP1,0.0303
2,GCAUAAAACUGAAGGUGGATT against PTPRN,-0.272
3,GACCUUAUAUGUGCAAGGATT against ZNF8,0.97
4,GGACUAUAAAUCCAGCUUUTT against TOMM34,-0.503
5,ACCUGGUGGUGUCAACUCATT against PTOV1,0.115
6,CCUACCAUCUUGUCCCUAATT against SLC7A6,-0.0877
7,CGUUCGCACAUUCCUUAUATT against KIF6,-0.0396
8,AGUAAUAGUUCAAACCUUUTT against ZNF664,1.08 (active)
9,GGAGGAACUCGAAUCAUUUTT against EIF4EBP2,0.517
10,AAGCAUAAUUUGUACAGCUTT against NMNAT1,0.22
11,AGACCAUCGCAGAGACAGATT against SLC31A2,0.401
12,CCAUCUUAAACUCGCUCUATT against GPR114,0.805
13,CUACGAAUCUGUGAAUGAATT against ERH,-1.25 (active)
14,GGAAUUGUGGUGUUAGUAATT against POLN,-0.129
15,GCGGCAAUCUUGGGAGUAATT against TMPRSS11B,-0.545
16,GCACUCCCAAGAUUGAUAATT against RBPJ,-0.452
17,CCAUGCUGGAGAUCAAGAATT against PRKAG3,-1.03 (active)
18,ACACUCUUGUGGUCAAGAATT against HNRNPC,-2.15 (active)
19,GUGUGGACUUGGAACAAUATT against THUMPD2,-0.129
20,GCUCUGAAUUCAGUGUUUATT against HTR3E,-0.717

# Reference: PubChem BioAssay AID1347426 (Functional Genomics Laboratory (NCATS/FGL), 2020)
